{"source": "PubChem BioAssay (EPA / NIEHS)", "note": "Records with an inconclusive call do not appear. Activity calls are given as the source filed them. How the source made its calls: active means hit-call score of the fitted dose curve at least 0.9, where 1 is the maximum; inconclusive means response in the unintended direction; inactive means score below 0.9."}
{"experiment": "CLD_ACTIN_48hr: CellzDirect (CLD) Gene Expression Assay for Baseline Control (Actin) at 48 hours (AID 2283702)", "method": "CLD_48hr is a cell-based, multiplexed-readout assay that uses hepatocyte, a human liver primary cell, with measurements taken at 48 hours after chemical dosing in a 96-well plate.CLD_ACTIN_48hr is one of 16 assay component(s) measured or calculated from the CLD_48hr assay. It is designed to make measurements of mRNA induction, a form of inducible reporter, as detected with chemiluminescence signals by Quantitative Nuclease Protection Assay (qNPA) technology.Data from the assay component CLD_ACTIN_48hr was analyzed at the endpoint, CLD_ACTIN_48hr, in the positive analysis fitting direction relative to DMSO as the negative control and baseline of activity. Using a type of inducible reporter, gain-of-signal activity can be used to understand changes in the reporter gene as they relate to the gene ACTA1. Furthermore, this assay endpoint can be referred to as a secondary readout, because this assay has produced multiple assay endpoints where this one serves a background control function. To generalize the intended target to other relatable targets, this assay endpoint is annotated to the background measurement intended target family, where subfamily is baseline control.\nHuman hepatocyte cultures were treated daily for two consecutive days with fresh dosing solutions containing appropriate concentrations of the 320 ToxCast chemicals (chemical identities were blinded to CellzDirect and other ToxCast collaborators), vehicle control (0.2% DMSO), and positive control inducers as summarized in Table 1. Due to the large number of treatment groups and chemicals examined, the ToxCast chemicals were divided into two groups (spanning two independent cultures of hepatocytes from separate donor preparations (Hu778: ToxCast plates 1 and 2; Hu776: ToxCast plates 3 and 4). Each preparation of human hepatocyte cultures was treated with respective vehicle control, medium only control, set of six positive controls/reference chemicals for the five hepatic receptor pathways, and a subset of eight of the ToxCast chemicals (indoxacarb, pyrithiobac-sodium, norflurazon, cyhalofop-butyl, methomyl, thiram, acetochlor, and propiconazole). These replicate data, coupled with internal replicates designed within the blinded ToxCast chemical library, provided additional data to evaluate interindividual differences between hepatocyte preparations and their potential impact on chemical profiles.Cell morphology and integrity were evaluated using phase-contrast microscopy as an indicator of hepatocyte cell health (Tyson & Green, 1987). Cultures for each treatment group (i.e., media, vehicle [0.2% DMSO], positive control inducers [multiple concentrations], and the ToxCast chemicals [multiple concentrations]) were observed and cell morphology was assessed relative to vehicle control cultures at each harvest time point (0, 6, 24, or 48 h). […] Images were evaluated at the conclusion of the study to assess changes in cell integrity and account for the effects of chemical exposure on uncharacteristic changes in concentration-dependent gene expression profiles. The results from these determinations of apparent cytotoxicity were annotated (yes/no) alongside the corresponding qNPA data for reference.At the conclusion of each treatment period, hepatocyte cultures (96-well) were washed with 1 volume of HBSS, lysed by addition of 25 ul ArrayPlate lysis buffer (HTG, Tucson, AZ), and 70 ul/well of Denaturation Oil, denatured by incubation at 95C for 10 min, and frozen at approximately -70C until analysis by nuclease protection assay (qNPA) (Roberts et al., 2007). For qNPA analysis, cell lysates were thawed at 50C for approximately 30 min, qNPA probes were added, and samples were incubated at 95C for 10 min to begin the detection process by denaturing the target RNA, dissociating the duplexes and secondary structure hybridization. At the conclusion of the hybridization period, S1 nuclease reagent was added to each sample to digest all nonprotected nucleotides at 50C for 60-90 min. […]"}
{"smiles": "CC(Oc1cccc(Cl)c1)C(=O)O", "note": "(configuration not stated)", "outcome": "inactive"}
{"smiles": "Nc1nc(N)nc(NC2CC2)n1", "outcome": "inactive"}
{"smiles": "CNC(=O)Oc1cccc2c1OC(C)(C)O2", "outcome": "inactive"}
{"smiles": "CCCOc1nn(C(=O)NS(=O)(=O)c2ccccc2C(=O)OC)c(=O)n1C", "outcome": "inactive"}
{"smiles": "CCCCOC(=O)[C@@H](C)Oc1ccc(Oc2ccc(C#N)cc2F)cc1", "outcome": "inactive"}
{"smiles": "CC(C)=CC1C(C(=O)OCN2C(=O)C3=C(CCCC3)C2=O)C1(C)C", "note": "(configuration not stated)", "outcome": "inactive"}
{"smiles": "CCc1cccc(CC)c1N(COC)C(=O)CCl", "outcome": "inactive"}
{"smiles": "C[N+]1(C)CCCCC1", "outcome": "inactive"}
{"smiles": "COP(=O)(OC)OC(Br)C(Cl)(Cl)Br", "note": "(configuration not stated)", "outcome": "inactive"}
{"smiles": "COP(=O)(OC)C(O)C(Cl)(Cl)Cl", "note": "(configuration not stated)", "outcome": "inactive"}
{"smiles": "CON=C(C(=O)OC)c1ccccc1CON=C(C)c1cccc(C(F)(F)F)c1", "outcome": "inactive"}
{"smiles": "CC(C)N(C(=O)SCC(Cl)=C(Cl)Cl)C(C)C", "outcome": "inactive"}
{"smiles": "CC(=NC#N)N(C)Cc1ccc(Cl)nc1", "outcome": "inactive"}
{"smiles": "CC1=NNC(=O)N(/N=C/c2cccnc2)C1", "outcome": "inactive"}
{"smiles": "CCC(CC)Nc1c([N+](=O)[O-])cc(C)c(C)c1[N+](=O)[O-]", "outcome": "inactive"}
{"smiles": "CCc1cnc(C2=NC(C)(C(C)C)C(=O)N2)c(C(=O)O)c1", "note": "(configuration not stated)", "outcome": "inactive"}
{"smiles": "COP(=O)(OC)SCn1c(=O)oc2cc(Cl)cnc21", "outcome": "inactive"}
{"smiles": "CC[C@H](C)[C@H]1O[C@]2(C=C[C@@H]1C)C[C@@H]1C[C@@H](C/C=C(\\C)[C@@H](O[C@H]3C[C@H](OC)[C@@H](O[C@H]4C[C@H](OC)[C@@H](NC)[C@H](C)O4)[C@H](C)O3)[C@@H](C)/C=C/C=C3\\CO[C@@H]4[C@H](O)C(C)=C[C@@H](C(=O)O1)[C@]34O)O2", "outcome": "inactive"}
{"smiles": "CNC(=O)ON=C(SC)C(=O)N(C)C", "outcome": "inactive"}
{"smiles": "CCCOCC(=Nc1ccc(Cl)cc1C(F)(F)F)n1ccnc1", "outcome": "inactive"}
{"smiles": "CC1(C(=O)Nc2ccc(O)c(Cl)c2Cl)CCCCC1", "outcome": "inactive"}
{"smiles": "Cc1nn(-c2cc(NS(C)(=O)=O)c(Cl)cc2Cl)c(=O)n1C(F)F", "outcome": "inactive"}
{"smiles": "N#CSCSC#N", "outcome": "inactive"}
{"smiles": "S=C1NCCN1", "outcome": "inactive"}
{"smiles": "CNC(=O)ON=C(C)SC", "outcome": "inactive"}
{"smiles": "O=c1ccc(=O)[nH][nH]1", "outcome": "inactive"}
{"smiles": "COc1cc(OC)nc(Sc2cccc(Cl)c2C(=O)O)n1", "outcome": "inactive"}
{"smiles": "COc1ccc(C(=CC(=O)N2CCOCC2)c2ccc(Cl)cc2)cc1OC", "outcome": "inactive"}
{"smiles": "CSC1=N[C@@](C)(c2ccccc2)C(=O)N1Nc1ccccc1", "outcome": "inactive"}
{"smiles": "C[Si](Cn1cncn1)(c1ccc(F)cc1)c1ccc(F)cc1", "outcome": "inactive"}
{"smiles": "C=C(C)[C@H]1Cc2c(ccc3c2O[C@@H]2COc4cc(OC)c(OC)cc4[C@@H]2C3=O)O1", "outcome": "inactive"}
{"smiles": "CN1COCN(Cc2cnc(Cl)s2)C1=N[N+](=O)[O-]", "outcome": "inactive"}
